Assay outcomes deposited in PubChem BioAssay by Broad Institute.
Most compounds without a hit are left out; they make up all but 6.8% or so of the library.
T cruzi growth-1: T. cruzi proliferation inhibition. T. cruzi beta-gal in NIH3T3, GalScreen luminescence, 90 h. inhibition, % at 8.34 µM. actives 5.9% (n = 77,000). AID 624255;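 active = mean inhibition above about 93%, with at least 55% of replicates each passing it, limit read from the data, passing the limit was not always enough; inconclusive = only one of those two conditions holds; inactive = neither condition holds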
Pf Dd2 inh: blocks growth of Plasmodium falciparum Dd2 parasites; P. falciparum Dd2 growth, SYBR Green, 72 h; active compounds read low; activity change, % at 10 µM; actives 2.3% (n = 94,000); AID 1159554; in the data active = activity change below about -80%; inconclusive = no clear call, values can overlap the other calls
C diff growth: inhibitors of Clostridium difficile growth. Clostridium difficile clinical isolate growth, OD600, 24 h; active compounds read low. growth activity, negative = inhibition, % at 16 µg/mL (by protocol). actives 0.25% (n = 86,000). AID 1259249;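 active = mean growth activity at or below -80% and every replicate also at or below -80%; inconclusive = mean at or below -80% but some replicate above -80%; inactive = mean growth activity above -80%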;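 note: 0% = DMSO wells and -100% = levofloxacin 16 µg/mL wells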
T cruzi growth-2: blocks T. cruzi growth in NIH3T3 host cells. actives 72% (n = 5,600). inhibition, % at 8.35 µM. shares compounds with T cruzi growth-1. T. cruzi beta-gal in NIH3T3, GalScreen luminescence, 90 h;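 active = mean replicate inhibition above about 95% and at least 55% of replicates individually reaching it, limit read from the data; inconclusive = only one of the two criteria is met; inactive = neither criterion is met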
T cruzi growth-3: blocks T. cruzi growth in NIH3T3 host cells | inhibition, % at 2.09 µM | AID 651740 | T. cruzi beta-gal in NIH3T3, GalScreen luminescence, 90 h | shares compounds with T cruzi growth-1 | actives 21% (n = 5,600);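 active = mean inhibition above about 95%, with at least 55% of replicates also reaching it, limit read from the data; inconclusive = meets just one of the two conditions; inactive = meets neither condition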;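 note: plate controls were neutral control median for no effect and positive control median for full effect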
NIH3T3 tox: cytotoxicity in mouse NIH/3T3 fibroblasts; cytotoxicity (signal decrease), % at 8.35 µM; NIH/3T3 viability, CellTiter-Glo ATP luminescence, 90 h; shares compounds with T cruzi growth-1; actives 14% (n = 5,600);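 active = mean signal decrease across replicates above about 35% based on untreated-well scatter, with enough replicates individually passing, limit read from the data; inconclusive = no rule stated though some were filed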;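 note: 0% = median of neutral control wells and 100% = median of positive control wells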
NIH3T3 tox 2: cytotoxicity in mouse NIH/3T3 fibroblasts; shares compounds with T cruzi growth-1; NIH/3T3 viability, CellTiter-Glo ATP luminescence, 90 h; inhibition, % at 24.9 µM; actives 56% (n = 5,600); AID 651744;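 active = mean loss of cell viability signal at or above a set limit, and enough replicates individually reaching it; inconclusive = meets only the mean limit or only the replicate share; inactive = meets neither condition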;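 note: 0% = median of neutral control wells and 100% = median of positive control wells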
* = called active by the depositor; ? = inconclusive; nt = not tested or not shown.

SMILES	T cruzi growth-1	Pf Dd2 inh	C diff growth	T cruzi growth-2	T cruzi growth-3	NIH3T3 tox	NIH3T3 tox 2
CC(C)C#Cc1ccc2c(c1)O[C@H](CN(C)C(=O)c1cccc(F)c1)[C@H](C)CN([C@@H](C)CO)S2(=O)=O	118*	-56	7	109*	92	28	78*
C[C@H](CO)N1C[C@H](C)[C@@H](CN(C)Cc2ccc(C(=O)Nc3ccccc3N)cc2)Oc2c(NC(=O)C3CCOCC3)cccc2C1=O	99*	-48	2	102*	87	3	4
O=C(C[C@H]1CC[C@H]2[C@@H](COC[C@@H](O)CN2CC2CCCCC2)O1)NCc1ccc(Cl)cc1	64	-8	nt	nt	nt	nt	nt
O=C(c1ccccc1)N1CC[C@@H]2[C@@H](CO)Nc3ccc(-c4ccc(F)cc4)cc3[C@@H]21	69	?	-2	nt	nt	nt	nt
O=C(C[C@@H]1CC[C@H]2[C@@H](COC[C@@H](O)CN2Cc2ccc(Oc3ccccc3)cc2)O1)N1CCCCC1	28	-18	-3	nt	nt	nt	nt
C[C@@H]1CCCCO[C@@H](CN(C)Cc2ccc(C(=O)O)cc2)[C@H](C)CN([C@@H](C)CO)C(=O)c2cc(NC(=O)CCC(F)(F)F)ccc2O1	-27	56	1	nt	nt	nt	nt
C[C@@H]1CN([C@H](C)CO)C(=O)c2cccc(NC(=O)Nc3ccc(C(F)(F)F)cc3)c2O[C@@H]1CN(C)S(=O)(=O)c1cccs1	93*	-19	6	99*	46	20	105*
O=C(C[C@H]1C[C@@H]2c3cc(NC(=O)CC4CC4)ccc3O[C@@H]2[C@@H](CO)O1)NCc1ccc2c(c1)OCO2	32	1	0	nt	nt	nt	nt
C[C@H]1CCCCO[C@@H](CN(C)C(=O)Nc2ccccc2)[C@@H](C)CN([C@@H](C)CO)C(=O)c2cc(NC(=O)Cc3ccccc3)ccc2O1	27	7	nt	nt	nt	nt	nt
COc1ccc(S(=O)(=O)N(C)C[C@@H]2OCCCC[C@@H](C)Oc3ccc(NS(=O)(=O)c4ccc(F)cc4)cc3C(=O)N([C@H](C)CO)C[C@H]2C)cc1	101*	-48	16	111*	67	22	-6
COc1ccc(C#Cc2cnc3c(c2)C(=O)N([C@H](C)CO)C[C@@H](C)[C@H](CN(C)C(C)=O)O3)cc1	?	-16	-1	32	8	14	33*
CN(C)c1ccc2c(c1)[C@H]1C[C@H](CC(=O)NCc3ccc(-c4ccccc4)cc3)O[C@H](CO)[C@H]1O2	nt	-45	7	nt	nt	nt	nt
CC(C)(O)C#Cc1ccc([C@H]2[C@@H](CO)N3CCCCN(C(=O)c4cccc(F)c4)C[C@H]23)cc1	110*	19	9	36	-22	-1	5
C[C@@H]1CN([C@H](C)CO)C(=O)c2cccc(NC(=O)CCCCCC(=O)Nc3ccccc3N)c2O[C@H]1CN(C)S(=O)(=O)c1ccc(Cl)cc1	92	-80	-6	nt	nt	nt	nt
C[C@@H]1CCCCO[C@@H](CN(C)S(=O)(=O)c2ccc(Cl)cc2)[C@@H](C)CN([C@@H](C)CO)C(=O)c2cc(NC(=O)Nc3ccc4c(c3)OCO4)ccc2O1	97*	-88*	11	105*	79	16	27
COc1ccc(NC(=O)Nc2ccc3c(c2)C(=O)N([C@H](C)CO)C[C@H](C)[C@H](CN(C)C(=O)Nc2ccc(OC)cc2)OCCCC[C@H](C)O3)cc1	?	33	nt	103*	22	-4	5
CCC(=O)N1CC(=O)N2[C@H](CO)[C@H](c3ccc(C#CC4CCCC4)cc3)[C@H]2C1	nt	-4	-22	nt	nt	nt	nt
O=C(Nc1cc(F)ccc1F)N1[C@@H]2CNC[C@H]1C2c1ccc(/C=C/c2ccccc2)cc1 (stereo partly drawn)	nt	-51	29	nt	nt	nt	nt
Cc1ccccc1-c1ccc([C@H]2[C@H]3CN(C(=O)c4cccnc4)CCCCN3[C@H]2CO)cc1	36	25	-3	nt	nt	nt	nt
CO[C@@H](CN(C)S(=O)(=O)c1ccc(Cl)cc1)[C@@H](C)CN(Cc1ccccc1Cl)[C@H](C)CO	?	-52	nt	101*	-13	13	99*
CO[C@@H]1CN(C)C(=O)c2cc(NC(=O)C3CCCC3)ccc2OC[C@H](C)N(CCC(F)(F)F)C[C@H]1C	-9	nt	nt	nt	nt	nt	nt
CN(C)c1ccc2c(c1)[C@H]1C[C@H](CC(=O)NCc3ccc(Oc4ccccc4)cc3)O[C@@H](CO)[C@H]1O2	132*	-39	-8	107*	105*	-3	?
CN1[C@@H]2Cn3c(ccc(/C=C/c4ccccc4)c3=O)[C@H]1[C@@H](C(=O)NC1CCC1)[C@@H]2CO	22	-1	2	nt	nt	nt	nt
O=C(C[C@H]1CC[C@@H](NS(=O)(=O)c2cccc(F)c2)[C@H](CO)O1)NCc1ccc2c(c1)OCO2	37	-10	nt	nt	nt	nt	nt
C[C@@H]1CCCCO[C@@H](CN(C)Cc2ccc3c(c2)OCO3)[C@@H](C)CN([C@H](C)CO)C(=O)c2cc(NC(=O)Nc3cccc4ccccc34)ccc2O1	93	31	nt	nt	nt	nt	nt
SMILES	T cruzi growth-1	Pf Dd2 inh	C diff growth	T cruzi growth-2	T cruzi growth-3	NIH3T3 tox	NIH3T3 tox 2
C[C@H]1CN([C@@H](C)CO)S(=O)(=O)c2ccc(-c3cccnc3)cc2O[C@@H]1CN(C)C(=O)CN(C)C	67	15	3	nt	nt	nt	nt
C[C@H]1CN([C@@H](C)CO)S(=O)(=O)c2ccc(-c3ccccc3)cc2O[C@H]1CN(C)C(=O)c1ccc2c(c1)OCO2	nt	-7	7	nt	nt	nt	nt
C[C@@H]1CCCCO[C@H](CN(C)C(=O)Nc2cccc3ccccc23)[C@H](C)CN([C@H](C)CO)C(=O)c2cc(NS(C)(=O)=O)ccc2O1	11	-59	3	nt	nt	nt	nt
C[C@H](O)C#Cc1ccc2c(c1)O[C@H](CN(C)Cc1ccc(-c3ccccc3)cc1)[C@H](C)CN([C@@H](C)CO)S2(=O)=O	109*	8	0	99*	101*	47*	104*
COc1cccc(S(=O)(=O)Nc2ccc3c(c2)[C@@H]2C[C@@H](CC(=O)NCc4ccc(Cl)cc4)O[C@@H](CO)[C@@H]2O3)c1	78	-40	-1	nt	nt	nt	nt
C[C@H]1CN([C@@H](C)CO)S(=O)(=O)c2ccc(-c3cncnc3)cc2O[C@H]1CN(C)Cc1cncnc1	21	37	1	nt	nt	nt	nt
CO[C@@H](CN(C)C(=O)Nc1ccc(F)cc1)[C@H](C)CN(Cc1ccccc1Cl)[C@H](C)CO	-78	-16	nt	nt	nt	nt	nt
C/C=C/c1ccc2c(c1)O[C@H](CN(C)S(=O)(=O)c1ccccc1OC)[C@@H](C)CN([C@H](C)CO)S2(=O)=O	117*	-56	9	106*	86	39*	?
